Compounds without any hit were thinned out: in the full panel of roughly 83,000, 20% have a hit.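 48-hour exposure, single concentration, 96-well plates; percent growth endpoint where 0 means no net growth. Active: below 10.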 Values without a mark were called inactive. The source made the active and inactive calls.
Assays:
Assay in all cases: NCI-60 one-dose screen, 48 h (100 = growth as untreated, 0 = no growth, -100 = all killed)
Conditions in all cases: 10 µM unless noted
HCT-15 colon = tested on: HCT-15 colon
HT29 colon = tested on: HT29 colon
SNB-19 CNS = tested on: SNB-19 CNS
U251 CNS = tested on: U251 CNS
PC-3 prostate = tested on: PC-3 prostate
SK-MEL-5 melanoma = tested on: SK-MEL-5 melanoma
UACC-62 melanoma = tested on: UACC-62 melanoma
LOX IMVI melanoma = tested on: LOX IMVI melanoma
SK-MEL-28 melanoma = tested on: SK-MEL-28 melanoma
SK-MEL-2 melanoma = tested on: SK-MEL-2 melanoma
EKVX NSCLC = tested on: EKVX NSCLC
SN12C renal = tested on: SN12C renal
UO-31 renal = tested on: UO-31 renal
TK-10 renal = tested on: TK-10 renal
ACHN renal = tested on: ACHN renal
CAKI-1 renal = tested on: CAKI-1 renal
A498 renal = tested on: A498 renal
CCRF-CEM leukemia = tested on: CCRF-CEM leukemia
MOLT-4 leukemia = tested on: MOLT-4 leukemia

SMILES | growth (HCT-15 colon) | growth (HT29 colon) | growth (SNB-19 CNS) | growth (U251 CNS) | growth (PC-3 prostate) | growth (SK-MEL-5 melanoma) | growth (UACC-62 melanoma) | growth (LOX IMVI melanoma) | growth (SK-MEL-28 melanoma) | growth (SK-MEL-2 melanoma) | growth (EKVX NSCLC) | growth (SN12C renal) | growth (UO-31 renal) | growth (TK-10 renal) | growth (ACHN renal) | growth (CAKI-1 renal) | growth (A498 renal) | growth (CCRF-CEM leukemia) | growth (MOLT-4 leukemia)
S=c1[nH]nc(-c2cc3ccc2CCc2ccc(cc2)CC3)n1C1CC1 | 96.6% | 95.7% | 95.5% | 97.4% | 95.8% | 95.7% | 80.2% | 95% | 102% | 110% | 88.9% | 94.8% | 88.8% | 143% | 102% | 98.6% | 97.8% | 104% | 105%
O=C1/C(=C/c2ccc([N+](=O)[O-])cc2)CN(C(=O)CCN2CCC(=NO)CC2)C/C1=C\c1ccc([N+](=O)[O-])cc1 | -68.4% (active) | -49.7% (active) | -41.6% (active) | -56.8% (active) | -34.6% (active) | -50.5% (active) | -52.2% (active) | -83.3% (active) | -30.6% (active) | 2.76% (active) | -31.9% (active) | -17.6% (active) | -94.9% (active) | 8.77% (active) | -59.2% (active) | -46.3% (active) | -3.11% (active) | -13.3% (active) | -7.02% (active)
CN(C[C@H]1Cc2c(cccc2N2CCN(c3ncccn3)CC2)CN1)[C@H]1CCCc2cccnc21 | 31.6% | 21.2% | 41% | 24.1% | 34.2% | 26.9% | 53.7% | 36.4% | 65.2% | 68.8% | 37.7% | 39.9% | 16.9% | 38% | 35.5% | 33.5% | 58.1% | 22.4% | 27.9%
CC(NNC(C)c1ccccc1)c1ccccc1 (centres undefined) | 105% | 95.2% | 100% | 106% | 94% | 101% | 110% | 101% | 118% | 110% | 97.2% | 116% | 93.1% | 105% | 108% | 89% | 97.9% | 118% | 113%
NC1N=C(SCC(=O)N2CCN(c3cc4c(cc3F)c(=O)c(C(=O)O)cn4C3CC3)CC2)NC(=O)/C1=C/c1ccc(Cl)cc1 (centres undefined) | 97.3% | 111% | 99.7% | 99.8% | 95.4% | 102% | 99.9% | 102% | 110% | 108% | 92.8% | 99.4% | 79% | 107% | 102% | 91.2% | 106% | 107% | 109%
CCCC(=O)Oc1ccc(/C(=C(\C)c2ccccc2)c2ccc(OCCN(CC)CC)cc2)cc1 | 49.7% | 5.74% (active) | 85.7% | 65.1% | 60.7% | 64.1% | 80.4% | 79.8% | 68.3% | 97.2% | 99.3% | 86.3% | 51.4% | 86% | 90.7% | 96.9% | 93.7% | 69.7% | 53.7%
CCCCCCCCC(C)OC(=O)c1nn(C(C)=O)c2ccccc12 (centres undefined) | 101% | 103% | 107% | 94.7% | 95.7% | 97.7% | 92.3% | 103% | 116% | 97.7% | 92.2% | 102% | 83.1% | 93.2% | 107% | 91.1% | 109% | 100% | 109%
CC(C)CSc1nc(NN)c(C#N)c(-c2ccccc2)n1 | 86.6% | 103% | 88.8% | 95.3% | 89.3% | 91.1% | 95.3% | 90.6% | 107% | 101% | 91.4% | 104% | 81.7% | 110% | 92.8% | 90.3% | 69.1% | 97.4% | 104%
Cc1nc2cncc(C#Cc3cncc(C(=O)Nc4ccc(CN5CCN(C)CC5)c(C(F)(F)F)c4)c3)c2nc1C | 8.31% (active) | 3.88% (active) | 49.7% | 36% | 25.6% | -18.1% (active) | -32% (active) | -77.9% (active) | -8.83% (active) | -47.7% (active) | 6.58% (active) | 4.16% (active) | -12.5% (active) | 17.5% | -5.33% (active) | -28.4% (active) | -36.9% (active) | 16.2% | 21.1%
CCCCCCCCCCCCNC(=O)[C@H]1CSC(c2cc3ccccc3s2)N1 (some centres undefined) | -34.1% (active) | -8.26% (active) | 51.2% | -78.9% (active) | -17.4% (active) | 57.9% | -76.2% (active) | -85.7% (active) | -89% (active) | -45.7% (active) | -59.6% (active) | -16.1% (active) | -82.6% (active) | -78.7% (active) | 17.5% | 74.7% | 98.9% | -45.5% (active) | -63.3% (active)
COc1ccc(-n2c(=O)sc3c(Cl)nc(C)nc32)c(OC)c1 | 61.3% | 74.1% | 49.6% | 51.6% | 85.2% | 98.1% | 78.4% | 29.1% | 83.3% | 99.4% | 75.9% | 81% | -23.2% (active) | 115% | 95.6% | -58.1% (active) | 91.1% | 55.9% | 78.2%
CCN(CC)CCOc1ccc(/C(=C(/C)c2ccccc2)c2ccc(OC(C)=O)cc2)cc1 | 80.2% | 67.2% | 107% | 103% | 96.9% | 100% | 103% | 102% | 105% | 121% | 95.6% | 93.6% | 80.4% | 111% | 111% | 90.8% | 73.6% | 94.3% | 106%
COc1cc(NC(N)=NCCC(C)(C)c2ccc(C(F)(F)F)cc2)ncc1C#N | 14.6% | -37% (active) | 48.4% | -37.4% (active) | 25.4% | -80.2% (active) | 10.4% | 18.3% | -55.6% (active) | 48.8% | 24.8% | 27.4% | 4.93% (active) | 13.8% | 45.1% | 40.8% | 48.1% | 24.6% | -10.7% (active)
C=C1C(=O)O[C@H]2[C@H]1CC/C(Cn1cc(CNC(=O)Cc3cn(C(=O)c4ccc(Cl)cc4)c4ccc(OC)cc34)nn1)=C\CC[C@@]1(C)O[C@@H]21 | 52.3% | -57.4% (active) | 47% | 14.2% | 7.48% (active) | 48.8% | 8.27% (active) | -82% (active) | -56.9% (active) | 17.1% | 52.6% | 19.3% | 30.2% | -46.8% (active) | 15% | 67.4% | 53.7% | -34% (active) | -23.5% (active)
O=C(c1c[nH]c(=O)c(-c2ccccc2)c1)c1ccccc1O | 97.7% | 101% | 81.5% | 89.2% | 89.2% | 95.4% | 81.1% | 103% | 93.5% | 93.1% | 94.7% | 85.2% | 68.6% | 94.8% | 82.8% | 85% | 76.8% | 99.5% | 96.1%
Nc1ccc(C(=O)CSc2nc3ccccc3[nH]2)cc1 | 99.6% | 110% | 102% | 96.9% | 104% | 97.9% | 90.6% | 106% | 116% | 121% | 81.7% | 102% | 87.5% | 109% | 110% | 96.1% | 87.5% | 106% | 124%

From PubChem BioAssay (NCI)
